Experimental data as given in the supplement of paper PMC12494721.
Where a name gives a salt, the structure may show the parent alone.

Assays:
Conditions in all cases: incubation time: 27 h, anaerobic, 37 °C;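 for the amine columns active = adjusted P below 0.05 in both replicates with a change the same way and a mean fold change under 0.8 or over 1.25; inactive = the rest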
[1] = test system: Clostridium sporogenes DSM 1664; test: growth (OD595) fold change vs plate DMSO controls (fold change (ratio)); higher = more growth
Summary of the method: (§1)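 The reported measure is growth: the fold change against the median of DMSO controls on the plate. Absorbance at 595 nm from anaerobic 96-well mGAM cultures grown for 27 h at 37 °C was blank-subtracted, corrected for background with 20 µM compound solutions in water, and converted to OD with a calibration factor of 5. Fold changes above 1.5 appear as NA, and values are the mean of 2 biological replicates.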

Escherichia coli IAI1 [2] = test: as above
Summary of the method: as §1

[3] = test system: Klebsiella aerogenes DSM 30053; test: as above
Summary of the method: as §1

[4] = test system: Ruminococcus gnavus DSM 108212; test: as above
Summary of the method: as §1

[5] = test system: Klebsiella aerogenes DSM 30053; test: fold change of Histamine concentration vs plate DMSO controls (fold change (ratio)); higher = more amine produced, active = hit call of the paper (significant change in both replicates, either direction)
Summary of the method: (§2)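 Anaerobic mGAM cultures of four gut bacterial strains were grown at 37 °C for 27 h in 80 µL wells, starting at OD 0.1 before 1:1 dilution. Compounds were at 20 µM final (sweeteners 50 µM). Whole cultures were extracted with cold acetonitrile/methanol containing 0.1% formic acid and centrifuged. Amines were quantified by LC–triple-quadrupole MS (dynamic MRM) against external calibration curves and drift-corrected within batch. Each value is the fold change versus plate DMSO controls, averaged over 2 biological replicates.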

[6] = test system: Clostridium sporogenes DSM 1664; test: fold change of Tryptamine concentration vs plate DMSO controls (fold change (ratio)); higher = more amine produced, active = hit call of the paper (significant change in both replicates, either direction)
Summary of the method: as §2

[7] = test system: Ruminococcus gnavus DSM 108212; test: as above
Summary of the method: as §2

Escherichia coli IAI1 [8] = test: fold change of Putrescine concentration vs plate DMSO controls (fold change (ratio)); higher = more amine produced, active = hit call of the paper (significant change in both replicates, either direction)
Summary of the method: as §2

[9] = test system: Klebsiella aerogenes DSM 30053; test: as above
Summary of the method: as §2

Escherichia coli IAI1 [10] = test: fold change of Cadaverine concentration vs plate DMSO controls (fold change (ratio)); higher = more amine produced, active = hit call of the paper (significant change in both replicates, either direction)
Summary of the method: as §2

[11] = test system: Klebsiella aerogenes DSM 30053; test: as above
Summary of the method: as §2

[12] = test system: Ruminococcus gnavus DSM 108212; test: fold change of 2-Phenylethylamine concentration vs plate DMSO controls (fold change (ratio)); higher = more amine produced, active = hit call of the paper (significant change in both replicates, either direction)
Summary of the method: as §2

Row | SMILES | growth [1] | growth (Escherichia coli IAI1 [2]) | growth [3] | growth [4] | fold change of Histamine concentration [5] | fold change of Tryptamine concentration [6] | fold change of Tryptamine concentration [7] | fold change of Putrescine concentration (Escherichia coli IAI1 [8]) | fold change of Putrescine concentration [9] | fold change of Cadaverine concentration (Escherichia coli IAI1 [10]) | fold change of Cadaverine concentration [11] | fold change of 2-Phenylethylamine concentration [12]
1 | COC(=O)Nc1nc2cc(C(=O)c3cccs3)ccc2[nH]1 [Nocodazole] (20 µM) | 0.969 | 1.01 | 1.02 | 1.05 | 0.98 (inactive) | 0.968 (inactive) | 0.999 (inactive) | 0.977 (inactive) | 1 (inactive) | 0.996 (inactive) | 1.03 (inactive) | 1.03 (inactive)
2 | CC[C@H]1OC(=O)C[C@@H](O)[C@H](C)[C@@H](O[C@@H]2O[C@H](C)[C@@H](O[C@H]3C[C@@](C)(O)[C@@H](O)[C@H](C)O3)[C@H](N(C)C)[C@H]2O)[C@@H](CC=O)C[C@@H](C)C(=O)/C=C/C(C)=C/[C@@H]1CO[C@@H]1O[C@H](C)[C@@H](O)[C@@H](OC)[C@H]1OC [Tylosin] (20 µM) | 0 | 0.953 | 0.966 | 0.0976 | 0.792 (inactive) | 0.0522 (active) | 0.0892 (active) | 0.849 (inactive) | 1.05 (inactive) | 0.984 (inactive) | 1.02 (inactive) | 0.105 (active)
3 | COc1ccc2cc1Oc1ccc(cc1)C[C@H]1c3c(cc4c(c3Oc3cc5c(cc3OC)CCN(C)[C@@H]5C2)OCO4)CCN1C [Cepharanthine] (20 µM) | 0.965 | 0.982 | 1.02 | 0.925 | 1.04 (inactive) | 0.993 (inactive) | 0.945 (inactive) | 0.952 (inactive) | 1.01 (inactive) | 1.03 (inactive) | 1 (inactive) | 0.981 (inactive)
4 | O=C(O)c1cn(-c2ccc(F)cc2)c2cc(N3CCNCC3)c(F)cc2c1=O [Sarafloxacin] (20 µM) | 0.012 | 0.0263 | 0.182 | 0.896 | 0.129 (active) | 0.0563 (active) | 0.8 (inactive) | 0.832 (inactive) | 0.651 (active) | 0.244 (active) | 0.969 (inactive) | 0.894 (inactive)
5 | COc1cc2c(cc1OC)CC(=O)N(CCCN(C)C[C@H]1Cc3cc(OC)c(OC)cc31)CC2 [Ivabradine hydrochloride] (20 µM) | 1.05 | 0.995 | 0.986 | 0.903 | 1.02 (inactive) | 1.01 (inactive) | 1.1 (inactive) | 0.924 (inactive) | 0.937 (inactive) | 0.895 (inactive) | 1.01 (inactive) | 1.1 (inactive)
6 | C/C(=C1\CCOC(=O)S1)N(C=O)Cc1cnc(C)nc1N [Cycotiamine] (20 µM) | 0.964 | 0.988 | 0.991 | 1.01 | 1.01 (inactive) | 1.02 (inactive) | 1.03 (inactive) | 0.971 (inactive) | 1.01 (inactive) | 1.01 (inactive) | 0.999 (inactive) | 1.06 (inactive)
7 | OCCN1CCN(CC/C=C2/c3ccccc3Sc3ccc(Cl)cc32)CC1 [Zuclopenthixol dihydrochloride] (20 µM) | 0.904 | 1.25 | 1.01 | 0.937 | 1.03 (inactive) | 0.993 (inactive) | 0.919 (inactive) | 1.31 (inactive) | 0.994 (inactive) | 1.09 (inactive) | 0.992 (inactive) | 0.947 (inactive)
8 | CC(=O)NC[C@H]1CN(c2ccc(N3CCOCC3)c(F)c2)C(=O)O1 [Linezolid] (20 µM) | 0 | 0.788 | 0.985 | 0.196 | 0.819 (inactive) | 0.0335 (active) | 0.112 (active) | 0.59 (active) | 1 (inactive) | 0.777 (active) | 1 (inactive) | 0.119 (active)
9 | O=P(O)(O)C(O)(Cn1ccnc1)P(=O)(O)O [Zoledronic acid hydrate] (20 µM) | 1.08 | 0.974 | 0.978 | 1 | 1.08 (inactive) | 0.973 (inactive) | 0.629 (inactive) | 0.987 (inactive) | 1.02 (inactive) | 1.05 (inactive) | 1 (inactive) | 0.627 (inactive)
10 | C[N+]1(C)CCC(OC(=O)C(O)(c2ccccc2)C2CCCC2)C1 (stereo not given) [Glycopyrrolate bromide] (20 µM) | 0.836 | 1.03 | 1.01 | 0.959 | 1 (inactive) | 1.01 (inactive) | 0.994 (inactive) | 1.08 (inactive) | 1 (inactive) | 1.01 (inactive) | 1.01 (inactive) | 1.02 (inactive)
